Screening data from PubChem BioAssay.
Shown are actives, neighbours in structure and some others; about 8.2% of the full set was active somewhere.
MCF10A rereplic – A quantitative high throughput screen for small molecules that induce DNA re-replication in MCF 10a normal breast cells | MCF 10A DNA re-replication, Hoechst nuclear intensity, 48 h | 350,000 compounds, 2.9% hits | Potency, µM (doses to about 46.1 µM), for the others: at the highest dose activity, positive = re-replication, usual class: activators; note: % of control where 0% means no effect; nearly all actives have a fitted effect of over 50% in size
SW480 rereplic – A quantitative high throughput screen for small molecules that induce DNA re-replication in SW480 colon adenocarcinoma cells; SW480 DNA re-replication, Hoechst DNA content imaging, 48 h; 340,000 compounds, 1.8% hits; Potency, µM (top dose mostly 46.1 µM), for the others: at the top dose re-replication activation, usual class: activators; AID 624297, 2012; note: % of control where 0% means no effect; nearly all actives have a fitted effect of over 55% in size
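Quantitative HTS format with DMSO vehicle controls; 48 hr drug incubation at 37 C, then 40 min Hoechst staining and scanning imager measurement at 405 nm excitation.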
KB-V1 MDR tox – qHTS assay for MDR1-selective chemotherapeutics: Primary screen using the drug-selected MDR subline cells KB-V1; KB-V1 MDR cells viability, CellTiter-Glo, 72 h; Potency, µM (top dose mostly 46.1 µM), hits mostly cytotoxic; 400,000 compounds, 3.4% hits; AID 1347076, 2019; note: % is set by controls: 0 for no effect and ±100 for the full control effect; nearly all actives have a fitted effect of over 60% in size
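Readout: CellTiter-Glo luminescence, 10 min after addition. Cells: KB-V1 MDR subline, 72 h at 37 degrees C with compound. Analysis: corrected, normalized data fitted to concentration-effect curves.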
KB-3-1 tox – qHTS assay for MDR1-selective chemotherapeutics: Primary screen using the parental adenocarcinoma cell KB-3-1; 400,000 compounds, 1.4% hits; AID 1347075, 2019; KB-3-1 viability, CellTiter-Glo ATP luminescence, 72 h; Potency, µM (highest dose often 46.1 µM), hits mostly cytotoxic; note: % is set by controls: 0 for no effect and ±100 for the full control effect; nearly all actives have a fitted effect of over 60% in size
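Cytotoxicity in the drug-sensitive parental line KB-3-1 was scored as loss of CellTiter-Glo luminescence following 72 h incubation with compound. Values come from curve fitting of normalized concentration-response data.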
ELG1 DNA repair – qHTS screen for small molecules that inhibit ELG1-dependent DNA repair in human embryonic kidney (HEK293T) cells expressing luciferase-tagged ELG1; HEK293T ELG1-luciferase reporter, luminescence, 16 h; DNA damage induced by 5-fluorouridine; Potency, µM (series often up to 46.1 µM), without a hit: top-dose activity change, negative = inhibition, usual class: inhibitors; 330,000 compounds, 2.3% hits; AID 504467, 2011; note: % is set by controls: 0 for no effect and ±100 for the full control effect; nearly all actives have a fitted effect of over 55% in size
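HEK293T cells expressing luciferase-tagged ELG1 (2,000/well) received 5-Fluorouridine plus compound or DMSO for 16 hr at 37 °C. Luciferase was read by ONE-Glo luminescence after 30 min at room temperature.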
* = called active by the depositor; i = inactive; ? = inconclusive; nt = no result given. Calls come from the whole dose curve; as a rule, active = well fitted curve in the direction sought with a large enough effect; inconclusive = small, poorly fitted or top-dose-only effect, or another doubt; inactive = no such curve, though single readings can be large; an effect the other way counts as inactive or inconclusive. Potency is the fitted concentration of half-maximal effect.

SMILES	MCF10A rereplic	SW480 rereplic	KB-V1 MDR tox	KB-3-1 tox	ELG1 DNA repair
COc1ccccc1NC(=O)N(Cc1ccco1)Cc1cc2c(C)ccc(C)c2[nH]c1=O	-7.6%	-0.6%	i	i	5.17µM*
Oc1ccc(-c2csc(-c3cccnc3)n2)c(O)c1	?	?	?	5.8µM*	?
COCCN(CC(=O)Nc1cccc(C)c1C)C(=O)C1(c2ccccc2)CC1	-0.8%	0.2%	18.4µM*	i	0.0%
COc1ccc(CNC(=O)C2(C)Cc3c(-c4cccc(C(N)=O)c4)ccnc3O2)cc1OC (centres undefined)	nt	nt	i	i	nt
COc1ccc(-c2cc(C(=O)Nc3c(C)nn(Cc4ccc(C)cc4)c3C)no2)cc1OC	nt	nt	i	i	nt
CCOC(=O)C1CCCN(C(=O)c2ccc3nc(-c4ccccc4)c(-c4ccccc4)nc3c2)C1 (centres undefined)	0.5%	-6.8%	i	i	-14.8%
O=C(Cn1c(=O)[nH]c2ccccc2c1=O)N1CCN(Cc2ccc3c(c2)OCO3)CC1	-1.0%	18.6%	i	i	23.1µM*
CC(C)COc1cccc(C(=O)N(C)CC(=O)Nc2cccc3ccccc23)c1	6.3%	5.9%	i	i	-23.9%
CCCOc1ccc(-c2nnn(CC(=O)Nc3cccc(C(=O)OC)c3)n2)cc1	16.4%	8.0%	13µM*	i	-1.2%
CCC(C)Oc1ccc(/C=C/c2[nH]c(=O)[nH]c(=O)c2[N+](=O)[O-])cc1OC (centres undefined)	?	20.6µM*	i	i	?
CC(C)c1cc(C(C)C)c(S(=O)(=O)NNC(=O)c2ccncc2)c(C(C)C)c1	-0.5%	-129.2%	14.6µM*	i	-6.5%
O=C1c2ccccc2C(=O)N1CC(=O)N1c2ccccc2Sc2ccccc21	-7.1%	-2.2%	i	i	?
COC(=O)c1c(-c2ccccc2)oc2c1C(OCCO)CCC2 (centres undefined)	nt	nt	i	i	nt
O=C(CCCCCn1c(=S)[nH]c2ccc(N3CCOCC3)cc2c1=O)NCc1cccc(Cl)c1	16.4µM*	?	i	i	?
Cc1ccc(C2=Nc3ccccc3N(CC(=O)NCc3ccccc3Cl)C(=O)C2)cc1C	nt	nt	i	i	nt
Cc1ccnc(NC(=O)c2c(-c3ccccc3Cl)noc2C)c1	4.0%	-4.3%	?	i	16.2%
COc1ccc(/C=C2\SC(=O)N(CC(=O)Nc3ccc(F)cc3)C2=O)cc1O	25.9µM*	-13.0%	i	i	?
COc1ccc(CCNCc2ccc3c(c2)n(C)c(=O)n3C)cc1OC	nt	nt	i	i	nt
CCN(c1ccccc1)S(=O)(=O)c1ccc(OC)c(NC(=O)Cc2ccc(OC)c(OC)c2)c1	-4.5%	-21.4%	i	i	18.3µM*
CC1CCN(S(=O)(=O)CCNC(=O)c2ccccc2)CC1	8.0%	-3.6%	13µM*	i	27.7%
CCN(c1ccccc1)S(=O)(=O)c1ccc(Cl)c(NC(=O)CNCc2ccccc2OC)c1	16.4µM*	?	nt	nt	18.3µM*
O=C(Nc1cccc(C(F)(F)F)c1)c1cc(-c2ccc3c(c2)OCCO3)on1	nt	nt	i	i	nt
O=C(CCN1CCN(CCO)CC1)Nc1ccc(OCc2ccccc2)cc1	6.9%	-3.8%	i	i	nt
CC1CCC(C(C)C)C(OC(=O)COC(=O)c2cccn2C)C1 (centres undefined)	?	-3.9%	i	i	-26.9%
COc1cc(OC)c(NC(=O)CC2SC(N)=NC2=O)cc1Cl (centres undefined)	nt	nt	i	i	nt
SMILES	MCF10A rereplic	SW480 rereplic	KB-V1 MDR tox	KB-3-1 tox	ELG1 DNA repair
CC1=CC(=O)C=C(C)C1=NOS(=O)(=O)c1ccccc1	7.31µM*	7.31µM*	?	?	?
COc1ccccc1N1CCN(C(CNC(=O)C(=O)NCc2ccc(F)cc2)c2cccnc2)CC1 (centres undefined)	nt	nt	i	?	nt
COc1ccccc1C(=O)NNC1CC(=O)N(c2ccc3c(c2)OCCO3)C1=O (centres undefined)	-11.4%	-5.8%	i	i	-0.5%
CCOC(=O)c1c(S(=O)(=O)N2CCN(c3cc(Cl)ccc3C)CC2)c(C)n(C)c1C	nt	nt	i	i	nt
COc1ccc2nc(NC(=O)CSC(C)C(=O)Nc3cc(C)on3)sc2c1 (centres undefined)	-23.4%	-67.3%	i	i	?
O=C(NCc1cccc(Cl)c1)c1ccc2c(Cl)c3c(nc2c1)CCCC3	nt	nt	i	i	nt
COc1ccc(C(=O)C2CCN(C(=O)Nc3ccc(C)cc3)CC2)cc1	16.1%	-4.7%	?	i	-5.5%
Cn1nc(C(F)(F)F)c(C(=O)Nc2ccc(F)cc2F)c1Sc1cccc(C(F)(F)F)c1	9.7%	-5.1%	13µM*	?	-12.9%
CNC(=S)NN=C(C)CCCC(C)=NNC(=S)NC	0.9%	0.411µM*	i	?	nt
CCS(=O)(=O)N1CCC(C(=O)NCCCOC)CC1	?	14.6µM*	i	i	7.4%
CCNC(=S)N1CCc2cc(OC)c(OC)cc2C1COc1ccc(F)cc1 (centres undefined)	-3.4%	-1.2%	i	i	?
Clc1cccc(CSc2ncn(-c3ccccc3)n2)c1	11.0%	-6.8%	i	i	?
CSc1nc2nc(C)c(CCC(=O)OCC(=O)Nc3ccc(F)cc3)c(C)n2n1	-0.3%	-3.5%	?	i	0.6%
COc1ccc(OC)c(Nc2nc(-c3ccncc3)nc3ccccc23)c1	?	?	?	i	?
Cc1ccc(NC(=S)NNC(=S)Nc2ccc(C)cc2)cc1	25.0%	-5.1%	?	3.66µM*	nt
CC[C@]12c3[nH]c4ccc(Cl)cc4c3CCN1C(=O)[C@@H](CC(=O)NCc1cccc(C(F)(F)F)c1)C[C@@H]2C(=O)N1CCN(C(=O)C2CC2)CC1	?	6.5%	i	i	?
Cc1ccc(-c2nn3c(C)nnc3s2)cc1NC(=O)c1ccc(Br)o1	0.0%	0.3%	i	i	-1.7%
COc1ccc(C(=O)Nc2ccc(C(=O)Nc3nccs3)cc2)cc1[N+](=O)[O-]	-3.2%	10.3µM*	i	?	12.9%
CCN(CC)c1ccc(/C=C/C(=O)c2cccnc2)cc1	-4.7%	-2.2%	i	i	23.1µM*
COC(=O)c1cc(S(=O)(=O)N(Cc2ccccc2)C(C)(C)C)c[nH]1	23.1µM*	6.51µM*	i	?	-24.9%
Cc1cc(C)nc(N2CCCC(C(=O)NCc3ccccc3)C2)n1 (centres undefined)	-0.5%	-7.0%	i	i	-1.4%
Fc1ccccc1CSc1nnc(-c2cnccn2)n1Cc1ccco1	-58.7%	-92.5%	18.4µM*	i	?
